VDR inhibitor: blocks the human vitamin D receptor | VDR-SRC2-3 peptide fluorescence polarization, 2 h | Potency, µM, actives largely listed as inhibitors | P11473 | 400,000 compounds, 0.93% hits
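Reagent solutions, kept cold and dark, are dispensed first; compounds are then pinned in at 23 nl, plates briefly spun, and incubated 2 h at ambient temperature. Inhibition of VDR–SRC2-3 peptide binding is read by fluorescence polarization.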
PLK1 PBD inh: inhibitors of human PLK1 polo-box domain binding. P53350. Plk1 PBD binding of FITC phosphopeptide, fluorescence polarization. Potency, µM, actives largely listed as inhibitors. 360,000 compounds, 2.8% hits. AID 720504; also: series mostly up to about 57 µM; nearly all actives have a fitted effect of over 65% in size
TSHR antagonist: blocks TSH signaling through the human TSH receptor; 330,000 compounds, 0.2% hits; activity change, negative = inhibition, % at 11.5 µM; TSHR-expressing cells, TSH-stimulated cAMP HTRF, 2 h; stronger effect = lower value;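 active = activity change below a set negative limit, meaning inhibition stronger than a set level, cut at about -70% in these data; inconclusive = activity change between two set negative limits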
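Freshly harvested TSHR cells receive pin-tooled compound, then EC80 TSH at 4nM final. After 2 hours at 37 deg C, antibody in lysis buffer and cAMP-d2 are added; 30 minutes at ambient temperature precede the HTRF read.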
Vif-A3G inh: Vif-A3G binding inhibition. Q9HC16. HeLa A3G-eYFP + Vif (tagged APOBEC3G with the HIV-1 protein that degrades it), YFP fluorescence, overnight. Potency, µM (top dose mostly 46.1 µM), hits mostly inhibitors. 410,000 compounds, 0.076% hits; also: nearly all actives have a fitted effect of over 60% in size
Target sequence (Q9HC16 whole entry, looked up): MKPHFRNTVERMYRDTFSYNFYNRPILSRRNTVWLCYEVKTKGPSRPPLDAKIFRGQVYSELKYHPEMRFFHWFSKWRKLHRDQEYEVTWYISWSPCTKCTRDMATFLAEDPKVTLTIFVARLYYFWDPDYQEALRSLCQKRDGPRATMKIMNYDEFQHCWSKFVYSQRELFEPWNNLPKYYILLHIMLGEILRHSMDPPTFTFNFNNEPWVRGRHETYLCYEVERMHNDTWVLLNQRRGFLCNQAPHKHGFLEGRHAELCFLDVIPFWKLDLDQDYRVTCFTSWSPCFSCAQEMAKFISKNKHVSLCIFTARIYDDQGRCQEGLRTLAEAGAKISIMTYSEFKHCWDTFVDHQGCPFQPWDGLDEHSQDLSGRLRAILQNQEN
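HeLa cells stably expressing Vif and C-terminally eYFP-tagged A3G, seeded overnight at 37 deg C, then exposed to compound by pintool overnight at 37 deg C. Rise in yellow fluorescence (Ex 488/Em 500-530, Acumen) marks blocked Vif-driven A3G degradation.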
Vif-A3F inh: blocks the Vif interaction with APOBEC3F | HeLa A3F-eYFP + Vif (tagged APOBEC3F with the HIV-1 protein that degrades it), YFP fluorescence increase | Potency, µM (titrated, usually from 46.1 µM) | 390,000 compounds, 0.2% hits | AID 602313; also: nearly all actives have a fitted effect of over 65% in size
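Fluorescence increase (Ex 488/Em 500-530) after overnight compound treatment at 37 deg C flags inhibition of Vif-driven A3F-eYFP loss in stable HeLa A3F-eYFP/Vif cells seeded overnight beforehand.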
A number is an active result; - = inactive; ? = inconclusive; . = not tested or not shown. Most compounds without a hit are left out; they make up all but 3.1% or so of the library. Unless noted, calls follow the shape of the dose curve; as a rule, active = well fitted curve in the direction sought with a large enough effect; inconclusive = small, poorly fitted or top-dose-only effect, or another doubt; inactive = no such curve, though single readings can be large; an effect the other way counts as inactive or inconclusive.

SMILES	VDR inhibitor	PLK1 PBD inh	TSHR antagonist	Vif-A3G inh	Vif-A3F inh
S=C=Nc1ccc(N=C=S)cc1	-	.	.	.	.
CCOC(=O)C1CCC(CN(Cc2ccc(Cl)cc2)S(=O)(=O)c2cccc(Cl)c2C)CC1 (stereo not given)	-	.	.	-	-
Nc1ncnc2c1ncn2[C@@H]1O[C@H](CNCc2ccc(OCc3ccccc3)cc2)[C@@H](O)[C@H]1O	-	-	-	22µM	-
CCOc1ccc(NC(=O)C2CCN(S(=O)(=O)c3ccc4c(c3)CC(C)N4C(C)=O)CC2)cc1 (stereo not given)	-	-	-	-	-
CCC(=O)O[C@]1(C(=O)CCl)[C@@H](C)CC2C3C[C@H](F)C4=CC(=O)C=CC4(C)[C@@]3(F)C(O)CC21C (stereo not given in full)	-	.	.	.	.
CSc1ccc(/C=C2\C=Cc3ccc([N+](=O)[O-])cc32)cc1	.	.	.	-	.
COc1cc(OC)c(-c2nn3c(-c4cc(C)[nH]n4)nnc3s2)cc1OC	?	.	.	-	.
Cc1ccc(S(=O)(=O)/N=C2\C=C(NS(=O)(=O)c3ccccc3)C(=O)c3ccccc32)c(C)c1	-	19µM	.	-	-
C=CCOC(=O)C(=O)/C=C/c1csc2ccccc12	45µM	?	-	-	-
COC(=O)C1[C@H]2SC(C)(C)C(C(=O)OC)N2C(=O)N1Cc1ccccc1 (stereo not given in full)	.	.	.	-	.
COc1ccc(C(=O)NC(=S)N2CCC(C)CC2)cc1Br	-	-	-	-	-
CN(C)S(=O)(=O)c1cccc(-c2nn(-c3ccccc3)cc2/C=C(\C#N)c2nc3ccccc3[nH]2)c1	-	-	-	-	-
COc1ccccc1-n1c(SCC(=O)O)nc2c(sc(=S)n2-c2ccc(C)c(C)c2)c1=O	-	-	-	-	-
CCOC(=O)c1c(-c2ccc(C)cc2)csc1NC(=O)C1CC=CCC1C(=O)O (stereo not given)	?	26.7µM	-	-	-
O=C(O)Cc1sc(N/N=C\c2ccccc2)nc1-c1ccccc1	-	12µM	-	-	-
CNC(=S)N(Cc1ccc(OC)cc1)Cc1cc2ccc(C)cc2[nH]c1=O	-	24µM	-	-	-
Cc1cnc(CNc2nc(-c3ccc(C(=O)N(C)C)cc3)nc3ccccc23)cn1	-	.	.	.	.
COc1cc(OC)c(OC)cc1/C=C1/C(=O)N=C(N)N1C	?	21µM	-	-	?
Cc1cc(Cl)c2oc(C(=O)N(C)CCc3cnn(C)c3)c(C)c2c1	-	24µM	-	-	-
CCNc1ncc2nc(-c3ccc(Cl)cc3)c(=O)n(-c3ccc(OC)cc3)c2n1	-	.	.	.	.
CCC(C)NC(=O)c1ccc2nc(-c3cccs3)c(-c3cccs3)nc2c1 (stereo not given)	-	.	.	-	.
O=C1Nc2ccccc2/C1=C/c1cccnc1	?	27µM	-	-	-
CC(C)c1ccc(N(CC(=O)NC2CCCC2)C(=O)CCC(=O)Nc2ccccn2)cc1	-	24µM	-	-	-
O=C(COc1cccnc1[N+](=O)[O-])c1ccc(Cl)s1	50µM	15µM	-	-	-
COC(=O)C/C=C1\c2ccc3c(c2[C@@H](OC)[C@@H]1C)OCO3	-	.	.	.	.
SMILES	VDR inhibitor	PLK1 PBD inh	TSHR antagonist	Vif-A3G inh	Vif-A3F inh
O=C(CCN1C(=O)/C(=C/c2ccccc2Cl)SC1=S)Nc1ccccc1C(=O)O	79µM	24µM	-	?	-
CCOc1ccc(OCC)c(NC(=O)CN2CCN(c3cccc(C)c3C)CC2)c1	-	-	-	-	-
COC(=O)[C@]1(CC(C)C)N[C@H](c2ccc(SC3CCCCC3)c(OC)c2)[C@@H]2C(=O)N(C)C(=O)[C@@H]21	-	-	-	-	-
COc1ccc(C2CC(c3ccccc3)=NN2c2ccc(/C=N/NC(=O)c3ccncc3)cc2)cc1 (stereo not given)	-	-	-	-	-
COc1cc(/C=C2\SC(N)=NC2=O)cc(Br)c1O	-	-	-	11µM	?
CCCN1CNc2c(c(=O)[nH]c(=S)n2CCc2cc(Cl)ccc2Cl)C1	-	.	.	.	.
CC(=O)/C(=C/c1ccccc1)C(=O)Nc1ccccc1C	22µM	-	-	?	-
O=C(C[n+]1ccccc1Cl)c1ccc(O)c(O)c1	.	.	.	-	.
COc1ccc(CNC(=O)CCn2c(=O)c3cccn3c3ccc(F)cc32)cc1	?	26.7µM	-	-	-
COc1ccc(S(=O)(=O)/N=C2/C=CC(=O)C(C)=C2C)cc1	?	23.8µM	-	-	-
COC(=O)[C@H](COC(C)(C)C)NC(=O)O[C@H]1C(=O)c2ccc(OC)cc2O[C@@H]1c1ccc2c(c1)OCO2	-	.	.	.	.
COC(=O)C1=C(C)N(c2cccc(OC)c2)C(=O)/C1=C\c1ccco1	?	29.9µM	-	-	-
CN(C)C(=O)COc1ccccc1C(=O)OCC(=O)Nc1ccc(Oc2ccc(Br)cc2)cc1	.	.	.	-	.
c1ccc(-c2ccc3c(c2)c2c4n3CCN=C4CCC2)cc1	-	30µM	-	-	-
C=C[C@@H](C1=CC(=O)C(OC)=C(OC)C1=O)c1ccccc1	4µM	.	.	.	.
C/C(CCC1CC(C)OC1=O)=N/Nc1nc(-c2ccccc2)cs1 (stereo not given)	45µM	30µM	-	-	-
Cc1ccc(-c2nc(CS(=O)CC(=O)N3CCN(c4ccc(F)cc4)CC3)c(C)o2)cc1 (stereo not given)	?	-	-	-	-
CC(=O)NC(c1cc(Cl)c2cccnc2c1O)C(C)C (stereo not given)	-	.	-	-	8.9µM
COc1ccc(-n2nc3c(N4CCC(C(=O)NCCc5ccco5)CC4)nnc(C)c3c2C)cc1	-	27µM	-	-	-
CCOC(=O)c1c(NC(=S)NCCc2ccccc2)sc2c1CC(C(C)C)OC2 (stereo not given)	-	-	-	-	-
CCCCCc1c2c(cc(O)c1C(=O)O)OC(=O)c1c(cc(OC)cc1C(=O)CCCC)O2	79.4µM	26.7µM	?	?	-
CN(CC(=O)Nc1ccc([N+](=O)[O-])cc1Br)Cc1c(F)cccc1Cl	-	27µM	-	-	-
CC(=O)N1c2ccc(S(=O)(=O)NCCC(=O)Nc3ccc(OC(F)(F)F)cc3)cc2CC1C (stereo not given)	?	6.7µM	-	-	-
CCN(CC)C(=O)CSc1nc2c(sc(=S)n2-c2ccccc2)c(=O)n1-c1ccc(OC)c(OC)c1	-	-	-	-	-
CC(=O)Nc1ccc(SCC(CC(C)C)N2CCN(C)CCC2=O)cc1 (stereo not given)	-	.	.	-	.
SMILES	VDR inhibitor	PLK1 PBD inh	TSHR antagonist	Vif-A3G inh	Vif-A3F inh
COC(=O)CN1C(=O)COc2ccc(S(=O)(=O)N3CCCCC3)cc21	.	-	.	-	-
COc1ccc(C2CC(=O)N3CN(C4CCCCC4)CSC3=C2C#N)cc1 (stereo not given)	44.7µM	.	.	-	-
CCCCn1c(NC(=O)c2ccccc2Cl)c(C#N)c2nc3ccccc3nc21	44.7µM	26.7µM	-	?	?
CSc1cc(-c2ccc(Cl)cc2)c(C(=O)NN)s1	?	-	-	-	-
C=CCC(Nc1ccc(OC)cc1)(C(=O)OCC)c1ccccc1 (stereo not given)	-	.	.	.	.
CCC1(c2ccc(O)cc2)NC(=O)NC1=O (stereo not given)	-	.	.	.	.
CCCC(=O)C1=C(c2ccccc2)C(C#N)(C#N)C(C#N)=C1N	?	7.52µM	-	-	.
c1cncc(-c2ccc3ncnc(NCCN4CCOCC4)c3c2)c1	-	.	.	.	.
Cc1nn(CCC#N)c2nc(-c3ccccc3)cc(C(F)(F)F)c12	-	-	-	-	-
CN(Cc1ccco1)c1nc(-c2cccnc2)nc2ccccc12	32µM	.	.	.	.
COC(=O)c1c(NS(=O)(=O)Cc2ccccc2)sc2c1CCCC2	-	?	-	-	-
